17 compounds from ChEMBL document CHEMBL1961873, “Compounds: GSK PKIS; Assays: Nanosyn kinase panel” (2012) can be followed below.

In test [1] the target is Dual specificity protein kinase CLK3 (Homo sapiens) (UniProt P49761). To be noted: at 1 µM.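 Note: each value is the mean inhibition of CLK3.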
For test [2], the target named is Dual specificity tyrosine-phosphorylation-regulated kinase 1A (Homo sapiens) (UniProt Q13627). The conditions noted are these: at 0.1 µM.
For test [3] the target is unchanged. To be noted: at 1 µM.
The target in test [4] is Dual specificity tyrosine-phosphorylation-regulated kinase 1B (Homo sapiens) (UniProt Q9Y463). The conditions noted are these: at 0.1 µM.
Sequence of Dual specificity tyrosine-phosphorylation-regulated kinase 1B (Homo sapiens) (Q9Y463 whole entry, looked up): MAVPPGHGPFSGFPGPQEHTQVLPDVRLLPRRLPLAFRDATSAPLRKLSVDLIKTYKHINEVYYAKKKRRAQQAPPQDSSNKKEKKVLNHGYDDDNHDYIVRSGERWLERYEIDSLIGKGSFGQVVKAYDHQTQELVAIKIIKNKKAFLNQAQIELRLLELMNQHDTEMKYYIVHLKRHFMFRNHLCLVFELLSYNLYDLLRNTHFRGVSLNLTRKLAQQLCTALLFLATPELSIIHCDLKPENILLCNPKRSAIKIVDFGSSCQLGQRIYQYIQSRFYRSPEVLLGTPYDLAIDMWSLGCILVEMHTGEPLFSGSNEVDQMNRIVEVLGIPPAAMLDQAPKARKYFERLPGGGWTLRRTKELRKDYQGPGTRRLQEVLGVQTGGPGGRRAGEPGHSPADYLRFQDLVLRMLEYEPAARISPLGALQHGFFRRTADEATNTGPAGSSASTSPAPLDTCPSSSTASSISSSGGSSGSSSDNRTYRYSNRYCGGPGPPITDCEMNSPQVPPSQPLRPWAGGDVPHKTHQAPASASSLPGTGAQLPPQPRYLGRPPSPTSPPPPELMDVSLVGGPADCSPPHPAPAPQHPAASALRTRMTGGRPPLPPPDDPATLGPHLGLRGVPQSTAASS
For test [5] the target is unchanged. The conditions noted are these: at 1 µM.
In test [6] the target is T1, Dual specificity tyrosine-phosphorylation-regulated kinase 2 (Homo sapiens) (UniProt Q92630).
T1 sequence (whole entry): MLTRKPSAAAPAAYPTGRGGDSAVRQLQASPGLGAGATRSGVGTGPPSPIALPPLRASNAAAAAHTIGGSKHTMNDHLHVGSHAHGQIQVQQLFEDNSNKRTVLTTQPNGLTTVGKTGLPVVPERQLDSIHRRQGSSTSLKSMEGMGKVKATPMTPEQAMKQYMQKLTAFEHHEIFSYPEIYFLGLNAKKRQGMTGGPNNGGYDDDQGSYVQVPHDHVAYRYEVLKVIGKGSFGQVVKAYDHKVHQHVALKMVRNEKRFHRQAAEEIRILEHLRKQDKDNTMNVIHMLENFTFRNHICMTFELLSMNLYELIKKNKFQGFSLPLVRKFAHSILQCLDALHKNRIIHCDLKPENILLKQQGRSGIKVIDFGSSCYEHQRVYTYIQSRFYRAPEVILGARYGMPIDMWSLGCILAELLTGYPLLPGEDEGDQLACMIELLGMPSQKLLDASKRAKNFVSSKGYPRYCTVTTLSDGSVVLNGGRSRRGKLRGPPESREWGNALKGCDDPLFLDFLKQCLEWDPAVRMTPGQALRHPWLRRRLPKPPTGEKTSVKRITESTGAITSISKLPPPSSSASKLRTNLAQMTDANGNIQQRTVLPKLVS
The conditions noted are these: at 0.1 µM.

For test [7], the target named is T1, Dual specificity tyrosine-phosphorylation-regulated kinase 2 (Homo sapiens). To be noted: at 1 µM.
The target of test [8] is Glycogen synthase kinase-3 alpha (Homo sapiens) (UniProt P49840). To be noted: at 0.1 µM.
Sequence of Glycogen synthase kinase-3 alpha (Homo sapiens) (P49840 2-483 limits assumed): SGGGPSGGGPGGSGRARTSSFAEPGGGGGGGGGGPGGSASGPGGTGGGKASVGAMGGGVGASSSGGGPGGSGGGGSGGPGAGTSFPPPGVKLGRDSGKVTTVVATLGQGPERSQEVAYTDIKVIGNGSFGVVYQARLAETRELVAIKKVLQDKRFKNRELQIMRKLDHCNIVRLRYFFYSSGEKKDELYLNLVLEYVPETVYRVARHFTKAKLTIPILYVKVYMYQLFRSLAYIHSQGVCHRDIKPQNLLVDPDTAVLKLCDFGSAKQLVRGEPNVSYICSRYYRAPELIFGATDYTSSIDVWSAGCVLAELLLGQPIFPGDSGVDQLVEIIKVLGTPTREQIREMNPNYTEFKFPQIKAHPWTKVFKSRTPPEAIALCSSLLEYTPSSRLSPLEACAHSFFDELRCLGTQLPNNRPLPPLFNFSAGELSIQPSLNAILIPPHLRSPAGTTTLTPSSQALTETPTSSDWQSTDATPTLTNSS
Test [9] shares this target. To be noted: at 1 µM.
In test [10] the target is Glycogen synthase kinase-3 beta (Homo sapiens) (UniProt P49841). To be noted: at 0.1 µM.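 Note: values are mean percent inhibition of GSK3B activity, from the GSK Published Kinase Inhibitor Set (PKIS) screening dataset.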
Sequence of Glycogen synthase kinase-3 beta (Homo sapiens) (P49841 whole entry, looked up): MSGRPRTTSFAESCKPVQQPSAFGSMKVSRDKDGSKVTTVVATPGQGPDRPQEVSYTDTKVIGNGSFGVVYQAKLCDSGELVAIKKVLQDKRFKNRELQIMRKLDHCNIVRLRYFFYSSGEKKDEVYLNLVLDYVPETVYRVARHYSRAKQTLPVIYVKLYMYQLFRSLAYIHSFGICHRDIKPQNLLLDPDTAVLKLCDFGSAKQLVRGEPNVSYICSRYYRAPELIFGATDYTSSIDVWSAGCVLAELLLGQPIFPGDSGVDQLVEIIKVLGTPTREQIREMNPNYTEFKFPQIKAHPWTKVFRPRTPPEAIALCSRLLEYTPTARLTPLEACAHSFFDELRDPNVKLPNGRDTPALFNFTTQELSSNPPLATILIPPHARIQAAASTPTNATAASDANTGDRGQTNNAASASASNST

Molecules are shown by their SMILES.

Sequence of Dual specificity protein kinase CLK3 (Homo sapiens) (P49761 whole entry, looked up): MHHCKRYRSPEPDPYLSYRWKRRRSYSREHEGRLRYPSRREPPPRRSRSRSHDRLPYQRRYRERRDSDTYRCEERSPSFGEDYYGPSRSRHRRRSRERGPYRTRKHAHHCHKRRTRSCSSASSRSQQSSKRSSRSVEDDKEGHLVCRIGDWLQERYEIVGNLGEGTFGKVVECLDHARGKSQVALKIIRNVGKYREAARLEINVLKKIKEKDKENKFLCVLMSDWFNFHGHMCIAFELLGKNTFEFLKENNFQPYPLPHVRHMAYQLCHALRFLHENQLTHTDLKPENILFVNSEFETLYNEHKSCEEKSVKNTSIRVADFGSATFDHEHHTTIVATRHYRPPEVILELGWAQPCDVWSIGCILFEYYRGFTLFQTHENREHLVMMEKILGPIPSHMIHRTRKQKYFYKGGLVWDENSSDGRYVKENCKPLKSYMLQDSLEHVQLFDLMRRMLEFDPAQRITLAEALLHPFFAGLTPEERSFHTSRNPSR

For `COc1ccc2cc(-c3c(-c4ccncc4)nc(-c4ccc([S+](C)[O-])cc4)n3C)ccc2c1` (stereo unspecified), the inhibition (in general, the change of the read-out against control, counted positive when it falls) is 0.67% in test [1]; 0.49% in [2]; 3.52% in test [3]; -0.23% in test [4]; 0.37% in test [5]; 3.31% in test [6]. Moreover, the inhibition turned out to be 1.71% in [7], 4.07% in [8], 11.5% in [9] and 2.47% in [10].

For the compound `CS(=O)(=O)CCNCc1ccc(-c2ccc3ncnc(Nc4ccc(OCc5cccc(F)c5)c(C(F)(F)F)c4)c3c2)o1`, the inhibition in [1] was 0.98%; in test [2] it was 2.19%; in test [3], 1.7%; in test [4], -1.48%; in test [5] it was -1.44%; in test [6], 2.83%. Moreover, the inhibition in test [7] stood at 3.42%; in [8], 1.48%; in test [9], 0.2%; in [10], 0.25%.

`O=C1NC(=O)C(c2ccccc2Cl)=C1Nc1cccc(O)c1`: the inhibition in test [1] stood at 21.8%; in test [2], 8.06%; in [3], 38.5%; in test [4], 2.78%; in test [5] it was 15.2%; in test [6], 3.09%. Besides, the inhibition in test [7] was determined as 2.96%.

As to `NC(=O)c1cccc(Nc2nccc(Nc3cccc4[nH]ncc34)n2)c1`, the inhibition in [1] is 8.54%; in test [2], 3.35%; in [3] it was 22.1%; in test [4], 5.54%; in test [5], 28.3%; in [6], -1.74%. Also, the inhibition worked out at 7.45% in test [7], 8.87% in test [8], 42.1% in [9] and 8.67% in test [10].

For the compound `COc1cc2ncn(-c3cc(O[C@H](C)c4ccccc4Cl)c(C(N)=O)s3)c2cc1OC`, the inhibition is 7.93% in test [1]; -0.27% in test [2]; 3.73% in [3]; -0.01% in test [4]; 0.14% in test [5]; 2.5% in [6]. Also, the inhibition worked out at 5.55% in test [7], 5.34% in test [8], 19.8% in test [9] and 5.07% in test [10].

On to `O=C1NC(=O)C(c2cccc(Cl)c2)=C1Nc1ccc(O)c(Cl)c1`, for which the inhibition in test [1] stood at 5.01%; in test [2], 2.08%; in test [3], 17.3%; in [4] it was 1.51%; in [5], 8.29%; in [6], 1%. In addition, the inhibition in test [7] was determined as 0.69%.

In the case of `CC(=O)Nc1cccc(C#Cc2cncnc2Nc2ccc(OCc3cccc(F)c3)c(Cl)c2)n1`, the inhibition in test [1] is -0.85%; in [2] it was -0.63%; in test [3], -0.35%; in test [4], 1.51%; in test [5], 2.18%; in test [6], -0.79%. For the same compound, the inhibition in [7] was -0.95%; in test [8], 0.36%; in test [9] it was 1.39%; in [10] it was 1.37%.

Turning to `c1cnn2ncc(-c3ccnc(Nc4ccc5c(c4)OCCO5)n3)c2c1`, the inhibition came out at 52% in test [1]; 79.6% in [2]; 87.6% in [3]; 80.6% in test [4]; 88.9% in test [5]; 10.7% in test [6]. For the same compound, the inhibition in [7] was 50.8%; in [8] it was 75.6%; in test [9], 92.5%; in test [10], 74.4%.

Regarding `O=C(Nc1n[nH]c2nc(-c3ccco3)c(Br)cc12)C1CC1`, the inhibition amounted to 2.72% in test [1]; 1.71% in test [2]; 4.33% in [3]; 0.48% in test [4]; 3.25% in test [5]; 3.03% in test [6]. For the same compound, the values for the inhibition in test [7], in test [8] and in test [9] were 4.31%, 36.9% and 80.6%, respectively.

In the case of `CCn1c(-c2nonc2N)nc2c(C#CC(C)(C)O)nc(OC[C@@H](N)c3ccccc3)cc21`, the inhibition in test [1] was 0.8%; in test [2], -0.38%; in test [3], 5.33%; in test [4] it was 1.06%; in test [5] it was 4.19%; in test [6], -1.52%. Moreover, the inhibition in test [7] was -0.54%; in test [8], 37.4%; in test [9], 78.5%; in test [10] it was 32.1%.

With `CCn1c(-c2nonc2N)nc2c(C#CC(C)(C)O)nc(CN3CCCC3)cc21`, the inhibition in test [1] is 0.53%; in [2], 1.08%; in test [3] it was 2.47%; in test [4] it was 0.74%; in test [5] it was 2.39%; in test [6], -1.68%. Besides, the inhibition in test [7] was found to be 0.64%; in test [8], 5.1%; in test [9], 21.6%; in test [10] it was 4.97%.

`O=C1NC(=O)C(N2CCc3ccccc32)=C1c1ccc(Cl)cc1`: the inhibition is 2.44% in test [1]; 3.12% in test [2]; 4.67% in test [3]; 0.13% in test [4]; 1.08% in test [5]; 3.3% in test [6]. For the same compound, the inhibition is 3.36% in test [7], 3.79% in test [8] and 14% in test [9].

Take `NS(=O)(=O)c1cccc(-c2ccc3c(NC(=O)C4CC4)n[nH]c3c2)c1`: the inhibition in test [1] was 1.36%; in [2], 2.96%; in test [3], 3.42%; in [4], 2.16%; in test [5], 3.65%; in test [6] it was -1.18%. Besides, the inhibition in test [7] is -0.6%; in test [8] it was 1.01%; in test [9] it was 3.15%.

Take `COc1ccc(-c2ccncc2)cc1C(N)=O`: the inhibition was 0.61% in [1]; 3.91% in test [2]; 6.95% in [3]; -1.51% in [4]; 2.44% in test [5]; 3.8% in [6]. In addition, the inhibition in test [7] amounted to 9.87%; in test [8] it was 3%; in [9] it was 4.53%; in [10], 2.89%.

Consider `CCn1c(-c2nonc2N)nc2cnc(Oc3cccc(NC(=O)c4ccc(OCCN5CCOCC5)cc4)c3)cc21`, for which the inhibition turned out to be 1.22% in [1]; 0.91% in test [2]; 4.24% in [3]; 0.06% in test [4]; 0.86% in test [5]; 3.68% in [6]. Also, the inhibition in test [7] was 5.39%; in test [8], 13.9%; in test [9], 56.5%; in test [10] it was 10.2%.

In the case of `CC1=C(C(=O)Nc2ccc3[nH]ncc3c2)C(c2ccc(F)cc2)NC(=O)N1` (stereo unspecified), the inhibition in test [1] is 1.47%; in [2], 1.78%; in test [3], 1.58%; in [4], -0.22%; in [5], 3.29%; in [6] it was 0.94%. The inhibition in [7] was 2.08%; in [8] it was -0.66%; in test [9], -0.33%; in test [10], -0.1%.

Turning to `Cc1nn(C)c2cc(N(C)c3ccnc(Nc4cccc(S(N)(=O)=O)c4)n3)ccc12`, the inhibition in test [1] is 3.34%; in test [2], 0.4%; in test [3] it was 0.86%; in [4], -1.86%; in [5], -1.3%; in [6] it was 2.83%. For the same compound, the inhibition in test [7] stood at 2.82%; in test [8], 1.79%; in [9], 3.95%; in test [10], 0.37%.
